In paper PMC13541613, “GHT-SELEX demonstrates unexpectedly high intrinsic sequence specificity and complex DNA binding of many human transcription factors” one finds binding signal data, which are given here for 34 sequences.

Common to all, as to assay: HT-SELEX; 20 mM HEPES pH 7, 140 mM KCl, 5 mM NaCl, 1 mM K2HPO4, 2 mM MgSO4, 100 uM EGTA, ZnSO4, 0.1% Tween20; room temperature, 1 h; high values mean tight binding
Holding throughout (details): protein: ivt; tags: eGFP (N-terminal); dsDNA, one strand shown

One assay concerns the target ZNF721 full-length (Homo sapiens, UniProt Q8TF20-2 1-923). A digest of the protocol: (§1)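 In HEPES/KCl low-stringency buffer with Tween20, a bead-immobilised tagged transcription factor (full-length or DNA-binding-domain fragment, from HEK293 lysate or cell-free extract) was incubated with a randomized 40-base DNA library for 1 h at room temperature. DNA retained after washing was heat-eluted, amplified by PCR over successive cycles and Illumina-sequenced, giving ~3 million 60 bp reads per sample. The reported binding signal, a relative k-mer count in those selected reads, rises with tighter binding.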

For a further assay, the target named is ZNF721 DBD2 (Homo sapiens, UniProt Q8TF20-2 395-923). A digest of the protocol:
as §1

In another assay the target is ZNF721 DBD1 (Homo sapiens, UniProt Q8TF20-2 29-461). A digest of the protocol: as §1
ZNF721 DBD1, sequence (Q8TF20 17-449): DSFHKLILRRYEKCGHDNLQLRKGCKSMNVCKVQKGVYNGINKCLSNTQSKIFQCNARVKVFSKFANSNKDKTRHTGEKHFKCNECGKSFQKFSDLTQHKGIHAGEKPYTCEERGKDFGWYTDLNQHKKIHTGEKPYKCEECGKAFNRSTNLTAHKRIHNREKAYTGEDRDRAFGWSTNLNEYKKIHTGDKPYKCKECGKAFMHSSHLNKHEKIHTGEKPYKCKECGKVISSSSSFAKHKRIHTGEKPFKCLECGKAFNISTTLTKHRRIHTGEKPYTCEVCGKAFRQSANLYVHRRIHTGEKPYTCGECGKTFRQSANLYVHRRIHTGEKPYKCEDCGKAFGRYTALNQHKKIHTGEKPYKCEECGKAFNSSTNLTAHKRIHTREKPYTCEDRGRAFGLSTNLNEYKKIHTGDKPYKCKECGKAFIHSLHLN

ZNF721 full-length, sequence (Q8TF20 other isoform, or with tags, fused parts or gaps): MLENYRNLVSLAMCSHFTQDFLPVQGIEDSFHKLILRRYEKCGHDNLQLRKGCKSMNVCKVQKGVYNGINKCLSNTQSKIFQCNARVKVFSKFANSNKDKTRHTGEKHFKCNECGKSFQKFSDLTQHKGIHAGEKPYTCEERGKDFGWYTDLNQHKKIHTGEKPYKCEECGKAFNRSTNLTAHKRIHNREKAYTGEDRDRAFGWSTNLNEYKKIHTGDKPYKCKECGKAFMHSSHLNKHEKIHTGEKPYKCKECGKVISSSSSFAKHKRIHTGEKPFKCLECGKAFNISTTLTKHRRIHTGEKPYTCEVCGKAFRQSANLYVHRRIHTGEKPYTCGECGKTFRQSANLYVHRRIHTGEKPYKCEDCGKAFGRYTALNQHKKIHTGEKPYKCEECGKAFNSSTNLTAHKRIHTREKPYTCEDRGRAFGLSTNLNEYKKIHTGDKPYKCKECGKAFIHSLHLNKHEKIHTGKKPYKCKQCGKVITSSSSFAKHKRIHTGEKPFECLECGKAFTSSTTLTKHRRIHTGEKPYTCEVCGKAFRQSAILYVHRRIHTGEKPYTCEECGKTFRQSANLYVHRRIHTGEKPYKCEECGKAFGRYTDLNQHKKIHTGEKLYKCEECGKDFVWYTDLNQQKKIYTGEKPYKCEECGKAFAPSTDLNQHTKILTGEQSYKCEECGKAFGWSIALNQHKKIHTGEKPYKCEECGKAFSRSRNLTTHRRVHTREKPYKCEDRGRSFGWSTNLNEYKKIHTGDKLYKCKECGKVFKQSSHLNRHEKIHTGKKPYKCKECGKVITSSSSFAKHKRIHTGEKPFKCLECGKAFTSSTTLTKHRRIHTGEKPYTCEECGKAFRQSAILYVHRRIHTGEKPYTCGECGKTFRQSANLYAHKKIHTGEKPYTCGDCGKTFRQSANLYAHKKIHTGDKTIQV
ZNF721 DBD2, sequence (Q8TF20 383-911): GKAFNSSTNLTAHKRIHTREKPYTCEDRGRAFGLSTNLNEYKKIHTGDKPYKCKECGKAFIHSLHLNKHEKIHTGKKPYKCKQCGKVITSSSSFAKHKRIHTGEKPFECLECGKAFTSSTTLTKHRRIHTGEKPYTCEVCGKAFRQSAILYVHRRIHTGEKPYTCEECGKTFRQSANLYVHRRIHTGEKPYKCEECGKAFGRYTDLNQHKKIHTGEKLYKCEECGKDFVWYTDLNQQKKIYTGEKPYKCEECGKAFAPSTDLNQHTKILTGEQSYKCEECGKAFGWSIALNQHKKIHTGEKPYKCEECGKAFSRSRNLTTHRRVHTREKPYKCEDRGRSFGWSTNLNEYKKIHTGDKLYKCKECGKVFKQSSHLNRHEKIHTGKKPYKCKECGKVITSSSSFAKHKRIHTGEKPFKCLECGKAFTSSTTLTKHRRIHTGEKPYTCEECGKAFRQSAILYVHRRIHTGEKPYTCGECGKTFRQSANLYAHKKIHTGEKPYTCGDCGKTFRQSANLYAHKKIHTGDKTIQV

Take AAAAGCAGTG: the binding signal turned out to be 0.383 relative 10-mer count with ZNF721 full-length and 0.397 relative 10-mer count with ZNF721 DBD2.
The like results for ACAAAACAGC were, in that order, 0.249 relative 10-mer count and 0.272 relative 10-mer count.
The like results for CGCTGTTTTC were, in that order, 0.221 relative 10-mer count and 0.356 relative 10-mer count.
The like results for ACAAAACAGT were, in that order, 0.115 relative 10-mer count and 0.123 relative 10-mer count.
In the case of ACAGCATACC, the binding signal with ZNF721 full-length amounted to 0.516 relative 10-mer count; with ZNF721 DBD2 it was 0.692 relative 10-mer count.
Regarding ATGCTGTTTC, the figures for the binding signal with ZNF721 full-length and with ZNF721 DBD2 were 0.143 relative 10-mer count and 0.178 relative 10-mer count, respectively.
For AACGCTGCTT the same measures were 0.207 relative 10-mer count and 0.327 relative 10-mer count.
Take ACACTGCTTG: the binding signal in the assay with ZNF721 full-length is 0.107 relative 10-mer count; with ZNF721 DBD2 it was 0.138 relative 10-mer count.
For the sequence AAAACAGCAG, the values for the binding signal with ZNF721 full-length and with ZNF721 DBD2 were 0.243 relative 10-mer count and 0.264 relative 10-mer count, respectively.
For ATAAAACAGC the same measures were 0.158 relative 10-mer count and 0.214 relative 10-mer count.
Take CCACCTACCC: the binding signal with ZNF721 full-length was determined as 0.112 relative 10-mer count; in the assay with ZNF721 DBD1, 0.00527 relative 10-mer count; with ZNF721 DBD2 it was 0.00455 relative 10-mer count.
For AACAGTGTAT, the figures for the binding signal in the assay with ZNF721 full-length and with ZNF721 DBD2 were 0.129 relative 10-mer count and 0.199 relative 10-mer count, respectively.
CTCCCCCCCA: the figures for the binding signal with ZNF721 full-length, in the assay with ZNF721 DBD1 and with ZNF721 DBD2 were 0.117 relative 10-mer count, 0.005 relative 10-mer count and 0.00587 relative 10-mer count, respectively.
Take CGAAAACAGC: the binding signal in the assay with ZNF721 full-length came to 0.167 relative 10-mer count; with ZNF721 DBD2, 0.261 relative 10-mer count.
For AAACAGTGTT the same measures were 0.338 relative 10-mer count and 0.546 relative 10-mer count.
For ACAGTGTTTC the same measures were 0.14 relative 10-mer count and 0.272 relative 10-mer count.
Take AGAGTACCCA: the binding signal with ZNF721 full-length turned out to be 0.112 relative 10-mer count; with ZNF721 DBD2 it was 0.123 relative 10-mer count.
With AAAGAAACAG, the binding signal with ZNF721 full-length was 0.126 relative 10-mer count; with ZNF721 DBD2 it was 0.119 relative 10-mer count.
For AAAAACAGTC the same measures were 0.149 relative 10-mer count and 0.169 relative 10-mer count.
For AACAGCATCC the same measures were 0.117 relative 10-mer count and 0.1 relative 10-mer count.
For CAGTGTTTCC the same measures were 0.252 relative 10-mer count and 0.641 relative 10-mer count.
Regarding AAAACTAGCA, the binding signal came out at 0.127 relative 10-mer count in the assay with ZNF721 full-length and 0.173 relative 10-mer count with ZNF721 DBD2.
On to AACCCTGCTT, for which the values for the binding signal with ZNF721 full-length and with ZNF721 DBD2 were 0.197 relative 10-mer count and 0.258 relative 10-mer count, respectively.
For CGCTGTTTTA the same measures were 0.126 relative 10-mer count and 0.174 relative 10-mer count.
For CCCAACCCCA, the binding signal with ZNF721 full-length worked out at 0.132 relative 10-mer count; with ZNF721 DBD1 it was 0.00459 relative 10-mer count; with ZNF721 DBD2, 0.00372 relative 10-mer count.
The like results for CCCCACCATC were, in that order, 0.111 relative 10-mer count, 0.00477 relative 10-mer count and 0.00563 relative 10-mer count.
In the case of AAACAGCATC, the figures for the binding signal in the assay with ZNF721 full-length and in the assay with ZNF721 DBD2 were 0.208 relative 10-mer count and 0.21 relative 10-mer count, respectively.
For AACAGTGTTG the same measures were 0.127 relative 10-mer count and 0.327 relative 10-mer count.
For AAAACAGCGC, the binding signal with ZNF721 full-length worked out at 0.17 relative 10-mer count; in the assay with ZNF721 DBD2 it was 0.225 relative 10-mer count.
For AAAGCGTACC, the binding signal in the assay with ZNF721 full-length was found to be 0.109 relative 10-mer count; with ZNF721 DBD1 it was 0.0281 relative 10-mer count; in the assay with ZNF721 DBD2, 0.0144 relative 10-mer count.
In the case of AAAAGAACAG, the binding signal worked out at 0.113 relative 10-mer count with ZNF721 full-length and 0.0777 relative 10-mer count in the assay with ZNF721 DBD2.
The like results for AAACAGCGTC were, in that order, 0.206 relative 10-mer count and 0.277 relative 10-mer count.
As to ACAAAAACAG, the binding signal is 0.13 relative 10-mer count in the assay with ZNF721 full-length and 0.173 relative 10-mer count in the assay with ZNF721 DBD2.
Turning to CCTCCTCCCC, the binding signal was determined as 0.169 relative 10-mer count in the assay with ZNF721 full-length, 0.00881 relative 10-mer count with ZNF721 DBD1 and 0.00527 relative 10-mer count with ZNF721 DBD2.
